Results as given in PubChem BioAssay AID1117319 (Southern Research Institute, 2015).
In all, about 260,000 compounds went through this assay and about 1,500 (0.58%) were called active. Inconclusive results (about 5%) are left out.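 The calls were made as follows: active = inhibition above a set limit at one or more doses, reproduced on every date tested; inconclusive = results disagree between test dates, or hit never tested in dose response; inactive = the rest.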 Only a sample is shown. Measured potencies and affinities stand elsewhere.

Target: Virion infectivity factor (Human immunodeficiency virus type 1 group M subtype B (isolate BH10)) + Virion infectivity factor (Human immunodeficiency virus type 1 group M subtype B (isolate BRU/LAI)) + Virion infectivity factor (Human immunodeficiency virus type 1 group M subtype B (isolate PCV12)) + Virion infectivity factor (Human immunodeficiency virus type 1 group M subtype B (isolate HXB2)) + DNA dC->dU-editing enzyme APOBEC-3G (Homo sapiens) (UniProt P69720+P69721+P69722+P69723+Q9HC16)
Experiment: inhibitors of Vif binding to APOBEC3G peptide, primary screen, biochemical, TR-FRET, GST-Vif 1-94, biotin-A3G peptide, dose response retest (AID 1117319);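 also: Vif residues 1-94 fused to GST binding biotinylated APOBEC3G peptide 110-148; 0% = full assay without inhibitor and 100% = GST in place of GST-Vif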
Conditions: hits give high values

inhibition, inactive:
CC(Oc1cccc(Cl)c1)C(=O)NNC(=O)c1cccnc1 (stereo not drawn) -4.59%
COC(=O)c1ccc(C(=O)OC)c(=O)[nH]1 0.04%
COC(=O)c1ccc(N)cc1O -0.17%
Cc1nc2nc(-c3ccccc3)[nH]n2c(=O)c1C 21.8%
Cn1c(=O)c2c(-c3ccccc3)n(Cc3ccccn3)cc2n(C)c1=O -0.87%
CC(=O)Nc1ccc(N2C(=O)CC(Sc3nc(C)cc(C)n3)C2=O)cc1 (stereo not drawn) 2.02%
CN(C)S(=O)(=O)c1ccc(N2CCCC2)c(C(=O)Nc2ccc(N3CCOCC3)cc2)c1 -0.06%
CC(=O)NCCc1ccc(C(=O)COC(=O)c2cccn2C)cc1 -0.53%
O=C(N/N=C/c1ccc(Cl)cc1Cl)C1CCN(c2ncc(C(F)(F)F)cc2Cl)CC1 0.03%
COc1ccc(C(=O)/C=C/c2ccc(OC)cc2OC)c(O)c1 -6.99%
COc1cccc(/C=C/C(=O)c2cccc([N+](=O)[O-])c2)c1OC -0.4%
COc1cccc(/C=C/C(=O)c2ccc3c(c2)OCCO3)c1OC -6.76%
COc1ccc(/C=C/C(=O)c2ccccc2)c(OC)c1 2.19%
CN(C)/C=C/C(=O)/C=C/c1ccc(Cl)cc1Cl 0.37%
COc1ccc(NC(=O)/C=C/c2cc(Br)ccc2OC)cc1 -0.44%
COc1ccc(OC)c(/C=C/C(=O)c2ccc(Cl)cc2)c1 -4.03%
NNC(=O)/C=C/c1ccc(Cl)cc1Cl -9.79%
Cn1c(=O)c2c(nc(CN3CCN(Cc4ccccc4)CC3)n2Cc2ccc(F)cc2)n(C)c1=O 8.38%
COc1cccc(CNC(=O)CCc2nc3cc(S(=O)(=O)N4CCOCC4)ccc3n2C)c1 -1.52%
COc1ccc(-c2nnc(SCC(=O)c3ccc[nH]3)o2)cc1 0.99%
O=C(Oc1ccccc1-c1nnco1)c1ccc(Cl)cc1 5.13%
COc1ccccc1C=CC(=O)C=Cc1ccccc1OC 7.01%
COc1ccc(C=CC(=O)c2cc(O)ccc2O)cc1 -0.99%
COc1ccccc1/C=C/C(=O)c1ccccc1 3.38%
COc1ccc(/C=C/C(=O)c2ccc(OC)cc2OC)cc1 -1.1%
Cc1nc(C(=O)N/N=C/c2[nH]ncc2Br)cs1 8.49%
COc1ccc(O)c(C(=O)c2cnn(S(=O)(=O)c3ccc(C)cc3)c2)c1 4.82%
CC1(C)CN(c2ccccc2)N(Cc2ccc(F)cc2)C1=O -1.71%
